p53ts 39C tox: kills p53ts cells at the nonpermissive temperature. H1299-p53A138V viability at 39C, ATP luminescence, 24 h. Potency, µM (top dose mostly 46.1 µM), for inactives: top-dose activity change, negative = cell killing, actives largely listed as cytotoxic. 1.5% of 130,000 active. AID 902; also: % is scaled to controls: 0 for no effect and ±100 for the full control effect; nearly all actives have a fitted effect of over 55% in size
Imprint erasure: induces erasure of genomic imprints in mouse ES cells. mouse ES Peg3-LacZ reporter, beta-gal luminescence, 40 h. 0.02% of 110,000 active. AID 1948. Potency, µM (top dose mostly 60.7 µM), for the others: at the highest dose activity change, positive = activation, hits mostly activators
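Each well holds 300 Peg3LacZ-Neo (maternal) female ES cells incubated 40 h at 37C, 5% CO2. LacZ is measured by BetaGlo luminescence, with AC50 and maximum efficacy derived from dose-response curves.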
Tau fil binding: binders of human tau filaments. 2% of 71,000 active. Potency, µM (doses to about 57.1 µM), inactives show top-dose activity change, negative = inhibition. recombinant tau filaments, thioflavin S fluorescence, 15 h; filaments grown with octadecylsulfate alongside compound;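 also: % is scaled to controls: 0 for no effect and ±100 for the full control effect; actives lower thioflavin S fluorescence by blocking filaments or displacing dye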
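His-tagged recombinant human tau (exons 2, 3, 10; 1 uM final) fibrillized with 30 uM sodium octadecylsulfate, 15 h at 37 C, in pH 7.4 HEPES buffer with 10 uM thioflavine S and 5 mM DTT. Reduced ThS fluorescence (450/510 nm) marks activity.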
p53ts 32C kill: cytotoxicity in p53ts cells at permissive temperature; H1299-p53A138V at 32C, ATP luminescence viability, 24 h; Potency, µM (top dose mostly 46.1 µM), without a hit: top-dose activity change, negative = cytotoxicity, usual class: cytotoxic; 0.93% of 130,000 active;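 also: 0% = DMSO and -100% = full killing by reference compound; nearly all actives have a fitted effect of over 55% in size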
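Viability by ATPlite luminescence after 24 h compound treatment (up to 46 uM) at the permissive 32C. Cells are H1299 carrying p53 A138V. Scale runs from DMSO basal to 100 uM tamoxifen as full kill; AC50 from Hill fits.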
FLuc inh: blocks Photinus pyralis firefly luciferase activity; P08659; Potency, µM (doses to about 57.1 µM), inactives show top-dose activity change, negative = inhibition, usual class: inhibitors; purified firefly luciferase, luminescence, 8 min; AID 411; 2.2% of 72,000 active; also: % is scaled to controls: 0 for no effect and ±100 for the full control effect; nearly all actives have a fitted effect of over 40% in size
Target sequence (P08659 whole entry, looked up): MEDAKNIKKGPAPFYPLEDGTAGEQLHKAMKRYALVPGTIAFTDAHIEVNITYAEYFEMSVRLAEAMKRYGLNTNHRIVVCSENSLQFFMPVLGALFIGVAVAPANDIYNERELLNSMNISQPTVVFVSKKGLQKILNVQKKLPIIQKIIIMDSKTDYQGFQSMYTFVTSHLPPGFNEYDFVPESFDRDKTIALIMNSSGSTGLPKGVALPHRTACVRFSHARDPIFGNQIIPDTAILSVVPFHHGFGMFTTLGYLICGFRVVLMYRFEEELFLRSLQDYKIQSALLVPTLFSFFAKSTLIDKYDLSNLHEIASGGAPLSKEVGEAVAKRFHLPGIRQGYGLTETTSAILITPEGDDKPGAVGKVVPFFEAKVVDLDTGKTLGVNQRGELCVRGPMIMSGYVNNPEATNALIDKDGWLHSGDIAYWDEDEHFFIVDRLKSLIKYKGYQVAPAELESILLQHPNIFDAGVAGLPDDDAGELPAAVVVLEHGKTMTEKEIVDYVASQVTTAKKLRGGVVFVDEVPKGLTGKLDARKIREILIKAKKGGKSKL
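Substrate buffer containing 10 uM ATP (pH 7.2 imidazole, Mg2+, KCl, detergent, BSA) is dispensed, compound pinned in, then luciferase/luciferin detector mix added. After 8 min at ambient temperature, light output is measured.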
* = called active by the depositor; ? = inconclusive; · = no result given; ! = not confirmed by another sample; [ ] = another dose, or the depositor's remark. The list is not random: actives were taken first. Their share in the collection is about 3.4%. Calls follow the shape of the dose curve; as a rule, active = well fitted curve in the direction sought with a large enough effect; inconclusive = small, poorly fitted or top-dose-only effect, or another doubt; inactive = no such curve, though single readings can be large; an effect the other way counts as inactive or inconclusive. Potency is read from the fitted curve at half-maximal effect.

SMILES | p53ts 39C tox | Imprint erasure | Tau fil binding | p53ts 32C kill | FLuc inh
COc1ccccc1-c1nc(-c2ccc(Br)o2)no1 | ? | -19%[10.9 µM] | · | ? | ·
CCc1c(C)c2ccc(O)c(CN3CCN(c4ccc(OC)cc4)CC3)c2oc1=O | 7.9µM* | -14%[10.9 µM] | · | ? | ·
CCN1c2ccccc2-c2nc(SCC(=O)Nc3cccc(C(F)(F)F)c3)ncc2S1(=O)=O | -11% | -10%[10.9 µM] | · | -5% | ·
O=C(COc1ccccc1Cl)Nc1ccc(Cl)cn1 | 16µM* | -51% | 3% | 13µM* | 16µM*
Cc1ccc2c(c1)c1cccc3c1n2CCN3CCC(N)=O | -27% | 4% | 5µM* | -22% | 10µM*
O=C(c1ccc(F)cc1)c1cn(Cc2ccccc2F)c2cc3c(cc2c1=O)OCCO3 | -5% | 4%[10.9 µM] | · | 6% | ·
Cc1c(C(=O)OCC(C)(C)CN(C)C)oc2ccccc12 | -9% | -24% | -6% | -26% | 13µM*
CC(=O)n1c2ccccc2c2c1c1ccccc1n2C | -8% | -11% | 31% | 3% | 1%
COc1nc(-c2ccc(C)cc2)ccc1-c1noc(-c2ccccc2Br)n1 | -11% | -4%[10.9 µM] | · | -5% | ·
Nc1ccc2ncccc2c1 | 3.2µM* | -28% | -16% | ? | -12%
CCCCCSc1nnc(-c2cc(Br)ccc2N)c(=O)[nH]1 | -1% | -16% | 10µM* | -10% | 4%
CC(=O)c1sc(Nc2nc3ccc(F)cc3s2)nc1C | ? | -47% | -6% | 20µM* | 16µM*
COc1ccc(C(=O)c2ccccc2O)c(O)c1 | -3% | -14% | -2%[25.6 µM] | 12% | -4%[25.5 µM]
CCNc1ncnc2c1nnn2C | -6% | 26%[10.9 µM] | · | -1% | ·
COc1ccc(CCN2CCC(Nc3nc4ccccc4n3Cc3ccc(F)cc3)CC2)cc1 | 13µM*! | -42% | 101%[25.6 µM] | -15% | 2%[25.5 µM]
Cc1ccc(-c2nc(-c3ccccn3)no2)cc1Cl | 2.5µM* | -93% | 49% | 2µM* | 0.4µM*
CC(C)c1ccc(NS(=O)(=O)c2ccc3nc(-c4ccccc4)[nH]c3c2)cc1 | 20µM* | -12%[10.9 µM] | · | ? | ·
Cc1ccc2sc(-c3ccc(N)cc3)nc2c1 | 3.2µM* | -49%[10.9 µM] | · | 2.5µM* | ·
O=C(NCc1cccnc1)C1CCN(Cc2cc3ccccc3n2Cc2cccc(Cl)c2)CC1 | 13µM* | -4%[10.9 µM] | · | 21% | ·
COc1cc(NC(=O)NCCN2CCN(c3ccc(Cl)cc3)CC2)ccc1C | -6% | 17% | 13µM* | -9% | 1%
N[C@H]1CCN(O)C1=O | -5% | -8% | ? | 1% | 1%
Cc1ccc(-n2c(C)cc(C(=O)COC(=O)c3c(C)noc3C)c2C)cc1 | ? | -50% | 6% | ? | 25µM*
CCOC(=O)c1cc2c(=O)n3ccccc3nc2n(CC2CCCO2)c1=NC(=O)c1ccccc1OCC (configuration not stated) | 10% | -4%[10.9 µM] | · | -6% | ·
CNC(=O)C1CCC(Cn2c(=O)c3sccc3n(CC(=O)Nc3ccc(C)cc3C)c2=O)CC1 (configuration not stated) | -14% | -13%[10.9 µM] | · | -13% | ·
COc1ccc(NC(=O)c2cc3ccccc3o2)cc1 | 16µM* | -41% | 24% | 16µM* | 6.3µM*
c1ccc(CCc2nn3c(-c4ccncc4)nnc3s2)cc1 | 35% | 4% | -3% | 24% | -1%
CCN1CCN(C(=O)Nc2ccc(Cc3ccc(NC(=O)N4CCN(CC)CC4)cc3)cc2)CC1 | -10% | -3% | 26% | -27% | 13µM*
COc1cc(N)c(Cl)cc1C(=O)CCC1CCN(CCNS(C)(=O)=O)CC1 | -7% | -10% | -11% | -1% | -4%
CC(C)Cc1nn2cc(-c3cccc(Br)c3)nc2s1 | 10µM* | -25%[10.9 µM] | · | 13µM* | ·
CC(=O)c1ccc(OC(=O)c2c(-c3ccccc3Cl)noc2C)cc1 | -11% | -7%[10.9 µM] | · | 13% | ·
